Assay results: PubChem BioAssay (Tox21)
Results filed as inconclusive are left out. Values without a mark were called inactive. Activity calls are given as the source filed them. Calls follow the shape of the dose curve; as a rule, active = well fitted inhibition curve with a large enough effect in the repeat runs; inconclusive = weak or mixed curves; inactive = no such curve, though single readings can be large or run the other way.

What follows are molecules tested against Cytochrome P450 3A4 (Homo sapiens) (UniProt P08684) (assay: Cytochrome P450 Family 3 Subfamily A Member 4 (CYP3A4) small molecule antagonists: luciferase reporter qHTS assay (AID 1671201; also: nearly all actives have a fitted effect of over 50% in size)). Details: P450-Glo CYP3A4 enzyme, luciferin luminescence, 1 h; series mostly up to 115 µM; activity change, negative = inhibition: at the top concentration.
Text: National Center for Advancing Translational Sciences [NCATS]
U.S. Environmental Protection Agency [EPA]
National Institutes of Environmental Health Sciences [NIEHS]
National Toxicology Program [NTP]
U.S. Food and Drug Administration [FDA]
Cytochrome P450 (CYP) enzymes are membrane-bound hemeproteins that play a key role in metabolism of drugs and xenobiotics. Evaluation of the effect of chemicals on CYP isozymes is useful to minimize the adverse drug reactions and toxicities in drug development process. Tox21 chemicals were tested for their effect on CYP enzyme activities by using P450-Glo (TM) screening systems (Promega Corporation, Madison, WI). These systems provide a luminescent method containing proluciferin substrates and are converted to luciferin products by CYP isozymes. The luciferin products formed are detected with a luciferin detection reagent, and the amount of light produced is proportional to CYP activity. P450-Glo (TM) CYP3A4 screening system (Catalog. No. V9910) was used to detect the compounds that interfere in CYP3A4 activity. The positive control compound used for CYP3A4 assay is ketoconazole (Sigma-Aldrich, St. Louis, MO).
Tox21 Assay Protocol Summary:
Two ul of enzyme-substrate mix was dispensed into medium binding white/solid 1536-well plates (Greiner Bio-One North America Inc., Monroe, NC) using a BioRaptr Flying Reagent Dispenser (FRD, Beckman Coulter, Brea, CA). Compounds dissolved in DMSO and positive control (ketoconazole) were transferred to the assay plates at 23 nl using a Pintool station (Wako, San Diego, CA). The assay plates were incubated at room temperature for 10 min. Then 2 ul of NADPH regeneration solution was added to each well of the assay plates using an FRD and incubated at room temperature for 1 h. The reaction was stopped by adding 4 ul of detection reagent using an FRD and after 20 min incubation at room temperature the luminescence signal was measured using a ViewLux plate reader (Perkin Elmer, Shelton, CT). Data were expressed as relative luminescence units.
% is scaled to controls: 0 for no effect and ±100 for the full control effect; potency is read from the fitted curve at half-maximal effect.

Chain of Cytochrome P450 3A4 (Homo sapiens) (P08684 whole entry, looked up): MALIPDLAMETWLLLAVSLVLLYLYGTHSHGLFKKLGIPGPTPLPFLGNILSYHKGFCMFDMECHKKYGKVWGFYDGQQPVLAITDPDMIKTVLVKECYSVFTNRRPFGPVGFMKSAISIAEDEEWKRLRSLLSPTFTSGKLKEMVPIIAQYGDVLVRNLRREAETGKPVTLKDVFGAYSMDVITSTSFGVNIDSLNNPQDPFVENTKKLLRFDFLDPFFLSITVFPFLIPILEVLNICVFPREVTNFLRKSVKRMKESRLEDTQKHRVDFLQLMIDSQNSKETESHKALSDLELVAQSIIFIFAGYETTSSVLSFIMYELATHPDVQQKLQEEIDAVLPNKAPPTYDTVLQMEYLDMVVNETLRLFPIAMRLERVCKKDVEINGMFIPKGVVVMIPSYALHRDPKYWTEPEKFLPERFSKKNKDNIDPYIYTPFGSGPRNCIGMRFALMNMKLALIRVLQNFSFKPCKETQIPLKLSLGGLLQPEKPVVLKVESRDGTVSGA

Row | SMILES | activity change, negative = inhibition | Potency
1 | C1CCCCCCCCCCC1 | 3.28% [at 23.6 µM] | –
2 | NC1CCN(c2cccc(Cl)n2)CC1 | 7.76% [at 52.9 µM] | –
3 | CCN(CC)S(=O)(=O)c1ccc(C(=O)O)cc1 | 12.7% [at 52.9 µM] | –
4 | CC(=O)c1ccc(C)cc1 | 1.24% | –
5 | C=CC(=O)OCCCCCC | 7.05% | –
6 | CC/C=C\CCCCO | -21.4% | –
7 | CCC(=O)c1cccc(Cl)c1 | -12.7% | –
8 | NC(=O)Nc1nc2ccccc2[nH]1 | 150% | –
9 | C(=C(c1ccccc1)c1ccccc1)c1ccccc1 | 27.4% | –
10 | C[C@H](O)C(=O)Nc1c(I)c(C(=O)NC(CO)CO)c(I)c(C(=O)NC(CO)CO)c1I | 10.8% [at 52.9 µM] | –
11 | C/C=C1\C(=O)C[C@H]2[C@@H]3CCC4=CC(=O)CC[C@]4(C)[C@H]3CC[C@]12C | 65.1% [at 52.9 µM] | –
12 | COc1cccc(OC)c1 | 12.4% | –
13 | C=C(C)C1CC=C(C)C(O)C1 (stereo not given) | 40.4% | –
14 | COc1ccc(COC=O)cc1 | 6.8% | –
15 | COCCOC(=O)CC#N | 4.23% | –
16 | Cc1ccc(N)cc1[N+](=O)[O-] | – | 40.2 µM (active)
17 | Cc1cc(C)c(NC(=O)CN(CC(=O)O)CC(=O)O)c(C)c1Br | 4.67% [at 52.9 µM] | –
18 | CC(C)=CCC/C(C)=C/C(=O)O | -7.44% | –
19 | CCCCNc1ccccc1 | -2.35% | –
20 | CC1(C)SC(C)(C)SC(C)(C)S1 | 1.03% | –

Row | SMILES | activity change, negative = inhibition | Potency
21 | C=C(C)C(=O)OCCCCCCCCCCCCCCCCCC | 2.34% [at 23.6 µM] | –
22 | CCN1CCN(c2cc3c(cc2F)c(=O)c(C(=O)O)cn3C2CC2)CC1 | 0.872% [at 52.9 µM] | –
23 | O=C1OC(=O)c2cc([N+](=O)[O-])ccc21 | 9.37% | –
24 | CC(C)c1cccc(O)c1 | -3.77% | –
25 | O=C(O)c1cccc(C(=O)O)n1 | 50.1% | –
26 | OCC(O)[C@@H](O)[C@H](O)[C@H](O)CO[C@H]1O[C@H](CO)[C@@H](O)[C@H](O)[C@H]1O (stereo not given in full) | 1.41% | –
27 | CC(=O)N[C@@H](CCC(N)=O)C(=O)O | 12.4% [at 52.9 µM] | –
28 | CCCCCCCCCCCCI | -12.9% | –
29 | C#CC(C)(O)CC(C)C (stereo not given) | 5.53% | –
30 | CCO[Si](CCCN=C=O)(OCC)OCC | – | 35.6 µM (active)
31 | CN(C)C(=O)Nc1ccccc1 | 5.8% | –
32 | CCCCCCCCN(C)CCCCCCCC | 10.9% | –
33 | Cc1cc(C)cc(OCC2CNC(=O)O2)c1 (stereo not given) | -15% [at 52.9 µM] | –
34 | CC1=CC(=O)CCC1 | 9.28% | –
35 | Nc1nc(F)nc2c1ncn2[C@@H]1O[C@H](CO)[C@@H](O)[C@@H]1O | -15.7% [at 52.9 µM] | –
36 | Cc1ccccc1Br | 2.84% | –
37 | CCCCCCCCCCC1CO1 (stereo not given) | 4.21% | –
38 | Nc1nc2c(ncn2CCC(CO)CO)c(=O)[nH]1 | 4.34% [at 52.9 µM] | –
39 | NC(N)=NS(=O)(=O)c1ccc(N)cc1 | 11% [at 52.9 µM] | –
40 | CC(C)=CC(=O)O | 5.65% | –
